The subject of the experiment is VDR:RXRa (NR concentration 270 nM, RXRa partner concentration 90 nM). The experiment is described as follows: PBM binding z-score (relative to random genomic background probes); higher = stronger binding; sequences stand for … in GC…GCGATTGACAGCGTAGAATGAAGG
Here is the method: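 Protein-binding microarray (Agilent 4x180K custom design, double-stranded 60-nt probes: 5' GC cap, 34-nt variable region, 24-nt constant primer region; full probe sequence given). Purified or IVT nuclear receptor:RXRα heterodimers (3:1 NR:RXRα, mostly 270:90 nM) or homodimers were incubated for 1 h in PBS with 2% milk and no ligand, then detected with Alexa488 antibodies. Fluorescence from o1-orientation probes (~5 replicates averaged) was converted to z-scores against 500 random hg19 background probes. Variable regions are seed direct-repeat (DR0–DR5) sites, all their single-nucleotide variants and half-site ablations.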
With TCATATAAGTAATACAGGTGAAAGTCGGCATCTA, the PBM binding z-score was found to be 1.16.
The same measure for CAAACTAGGTCAAGAGGTTAAAGTCCGCTTCCCG: 4.18.
Next, TCGAGTAGGTTAGTTGGGGCATTCAGCCAACATA: 0.811; ACTAGCAGGCCAAGTTTGGGTAACTCAAACAAAG: -0.517; AGAATGAGGTTATCAAGATCAGGGAATTGCGGTC: 2.56.
The same measure for CGGACTAGGTCATCCAGGACAGTGAATACATTGA: 4.36; for TAGCCTAGGTCATTCAGGGGCCAGTAGAGAAAGC: 3.24.
Turning to CCTCGGAGGACAGAAGTTCAGAGCTGTCCGCTTT, the PBM binding z-score came out at 0.197.
Next, TCTTGTAGATCAACAGCAGGTTAAGAAAGATCGA: 0.341; GATACAGGGTCAGGTAGAGGCCAGAGTATGGAAA: 3.35; CTCGAAAGGTCGGTTGAGGTGCGTATACGGATAA: 2.09.
Next, CCAGACAGGTGAAAGGTAAATCAGTCTGGTACGC: 0.701.
The same measure for CAAACTAGTTCAAAGGTCAAAGTCGAGCCAACCA: 6.02; for TCTCGGAGGCCACGAAAGGTCAGAGCTCGACATC: 3.62.
Regarding GATACAGGGTCAAGGCCCGAGTACGCGTATTGAT, the PBM binding z-score was determined as 4.28.
Sequence TCTCGGAGGACACGAAGGTCAGTGCTTTCCAGAG displayed a PBM binding z-score of 2.08.
Turning to CCTACTGGGCCATCACGTCATTGATATCAACGTT, the PBM binding z-score was -0.314.
AGAGCGAGGGCACGCTGAGTTGATAGCAGAGTAG yielded a PBM binding z-score of 1.86.
In turn, ACTATTAGTTGAGCCGAGGGCAACCGATAGGTTG showed a PBM binding z-score of 0.613.
Next, ACGATTAGTTGACTTAGGGCAACCGATACGACGC: 0.161.
In turn, ATATGTAGATTACATCCGGGTCATTCAGGCTATG registered a PBM binding z-score of 3.34.
The same measure for ATAGGTAGGTTATCGGGTCATTCAGTTTGCGCAT: 5.32.
The same measure for CGAACTAGGTCAAGGACAGTGTATCTCCGCACGC: 1.78; for TAGCCTAGGTCATGCGAGCCAGTATAGTGTCGGC: 1.92; for TCGAGTAGGTTCCCAATGGGGCATTCAGCTTTCT: -0.37.
Next, CGTCAAAGTTCAACTAAGGTAATGTAAAGCACGC: 4.8; TTACCAAGGTGAAAGGTCGTTCATGCACGCCTTG: 3.53; CAAACTAGGTCAAAGGCCAAAGTCGAGCCAACCA: 2.6.
The sequence CGTCAAAGTTCAAGGTAACGTACCAGAAAGCAGC registered a PBM binding z-score of 3.87.
The same measure for CAAACTAGATCACCGGAAGGTCAAAGTCCGCATG: 3.03.
Turning to ACAGACAGGTGATGAAGTTAACTCAGGCTATCAT, the PBM binding z-score is 0.117.
The same measure for GCTCGGAGGACATGGTCAGAGCTTTGTCCGTAGA: -0.753; for TCATATAGGCAAAAGGTGAAAGTCGGTGTGGTAA: 1.05.
ACAGACAGGTGAGTGTAGGTAACTCAGCTGGACG displayed a PBM binding z-score of -0.371.
The same measure for CGTCCAAGGTTAAAGGTCAGTGAAGAGATGACGG: 4.69; for CGTCCAAGATCATAGGAGGTCAGTGAAGACAGAT: 2.63.
CGTCCCAGGTCAGAGAGGTCAGTGAATGCCGAGT showed a PBM binding z-score of 6.8.
The same measure for CAAACTAGGTCACCGGAAGGCCAAAGTCCGCATG: 3.23.
Next, TAGCCTAGGTCATCGGGCCAGTATAGTACGCATC: 2.24.
Next, CGAACTAGGTCATCCAGGACAGAGAATACATTGA: 4.48.
